# Only some compounds are listed: those with a hit (about 7.3% of all), similar ones and a draw of the others.
# Luc counter = blocks Kinase-Glo luciferase, a counter-screen artifact | Q27757 | Kinase-Glo luciferase, ATP luminescence, 8 min | 200,000 compounds, 0.28% hits | Potency, µM (top dose mostly 38.3 µM), inactives show at the top dose activity change, negative = inhibition, most hits filed as inhibitors; also: % is scaled to controls: 0 for no effect and ±100 for the full control effect; nearly all actives have a fitted effect of over 60% in size
#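 Kinase-Glo luciferase light output from ATP and luciferin was measured with 10 uM ATP, within the enzyme's linear range. Buffer: 50 mM imidazole pH 7.2, 50 mM KCl, 7 mM MgCl2, 0.01% Tween 20, 0.05% BSA; luminescence read after 8 min at ambient temperature.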
# FLuc modulator = inhibits or activates purified firefly luciferase, miR-21 counter-screen | 360,000 compounds, 6.9% hits | P08659 | AID 588342 | Potency, µM (doses to about 57.5 µM), without a hit: top-dose activity change, negative = inhibition, hits mostly inhibitors | purified FLuc, Km substrates, luminescence inhibition;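 also: plate controls were vehicle for no effect and reference inhibitor for full effect; nearly all actives have a fitted effect of over 55% in size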
# Target sequence (P08659 whole entry, looked up): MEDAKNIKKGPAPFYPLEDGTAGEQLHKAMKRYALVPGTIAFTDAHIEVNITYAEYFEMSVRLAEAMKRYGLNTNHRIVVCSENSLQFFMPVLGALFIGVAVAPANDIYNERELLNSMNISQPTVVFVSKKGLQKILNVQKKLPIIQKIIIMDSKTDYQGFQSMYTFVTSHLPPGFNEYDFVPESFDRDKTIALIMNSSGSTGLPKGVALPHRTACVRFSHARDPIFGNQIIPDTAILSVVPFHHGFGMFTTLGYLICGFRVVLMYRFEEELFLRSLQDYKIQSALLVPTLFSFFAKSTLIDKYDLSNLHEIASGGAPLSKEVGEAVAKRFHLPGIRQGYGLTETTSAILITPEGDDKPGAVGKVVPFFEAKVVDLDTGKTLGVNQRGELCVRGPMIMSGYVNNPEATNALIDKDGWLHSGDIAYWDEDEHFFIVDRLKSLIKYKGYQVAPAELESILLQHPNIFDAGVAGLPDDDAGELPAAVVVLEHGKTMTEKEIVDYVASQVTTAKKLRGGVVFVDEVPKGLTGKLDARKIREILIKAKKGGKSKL
#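 Biochemical qHTS of compounds, final roughly 60 µM downward over six points, against 10 nM purified firefly luciferase using Km concentrations of substrates (10 uM D-luciferin, 10 uM ATP) in Tris acetate pH 7.5 buffer; luminescence output.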
# ELG1 genotoxic = inducers of genotoxicity in HEK293T ELG1-luciferase cells | Potency, µM (doses to about 46 µM), for the others: at the top dose activity change, positive = activation, actives largely listed as activators | HEK293T ELG1-luciferase reporter, luminescence, 16 h | AID 504466 | 330,000 compounds, 1.3% hits; also: % of control where 0% means no effect; nearly all actives have a fitted effect of over 60% in size
#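 Genotoxic stress is detected as increased luminescence from luciferase-tagged ELG1 in HEK293T cells, measured with ONE-Glo after a 16 hr treatment at 37 °C.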
# Rab9 promoter act = Rab9 promoter activation | Huh7 Rab9 promoter-luciferase reporter, luminescence, 24 h | Potency, µM (top dose mostly 9.22 µM), for inactives: at the top dose activation, negative = inhibition, hits mostly activators | 320,000 compounds, 2.8% hits | AID 485297; also: % of control where 0% means no effect; nearly all actives have a fitted effect of over 60% in size
#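 Luminescence read-out: Huh7 cells stably expressing Rab9-luciferase, treated 24 h with compound at 37 °C, then lysed with luciferase reagent for 10 min at ambient before reading.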
# SMN2 splice enh = enhancers of SMN2 splice variant expression; HEK293 SMN2-luciferase splicing reporter, luminescence, 30-36 h; Potency, µM (top dose mostly 46.1 µM), inactives show top-dose activity change, positive = activation, most hits filed as activators; 210,000 compounds, 2.8% hits; AID 1458; also: % of control where 0% means no effect; nearly all actives have a fitted effect of over 55% in size
#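 HEK293 cells carry an SMN2 minigene-luciferase reporter in which exon 7 inclusion puts luciferase in frame. Cells were seeded at 2000 cells/well, attached for 10-12 hours, then exposed to compounds for 30-36 hours at 37C before ONE-Glo luminescence.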
# NPC1 promoter act = activates the NPC1 promoter; 320,000 compounds, 2.4% hits; Potency, µM (series often up to 9.22 µM), inactives show at the highest dose activation, most hits filed as activators; Huh7 NPC1 promoter luciferase reporter, 24 h; also: % of control where 0% means no effect; nearly all actives have a fitted effect of over 60% in size
#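 Luminescence read-out of NPC1 promoter-driven luciferase in stably transfected Huh7 cells; compounds delivered in DMSO and left 24 h at 37C, 5% CO2, qHTS titration format.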
# * = called active by the depositor; u = inconclusive; x = not tested or not shown; [ ] = another dose, or the depositor's remark. Calls follow the shape of the dose curve; as a rule, active = well fitted curve in the direction sought with a large enough effect; inconclusive = small, poorly fitted or top-dose-only effect, or another doubt; inactive = no such curve, though single readings can be large; an effect the other way counts as inactive or inconclusive. Potency is read from the fitted curve at half-maximal effect.
SMILES,Luc counter,FLuc modulator,ELG1 genotoxic,Rab9 promoter act,SMN2 splice enh,NPC1 promoter act
O=C(Nc1ccc(Cl)cc1)N1CCc2ccccc2C1,-2%,u,-4%,3%,x,-1%
C/C(=N\NC(=O)c1cc(-c2ccc(C)s2)nc2ccccc12)c1cccnc1,x,0.95µM*,13%,u,x,u
O=C(CSc1nnc2[nH]c(=O)cc(-c3ccccc3)n12)Nc1ccc(F)cc1F,x,1.9µM*,x,x,x,x
Cc1cccc(NC(=O)Nc2ccccc2)n1,x,12µM*,u,u,x,u
Cc1ccc(C(=O)Nc2ccc3c(c2)OCO3)cc1S(=O)(=O)N1CCCC1,0%,12µM*,-5%,u,24%,u
COc1ccc(NC(=O)CN(C)C(=O)c2ccc3ccccc3n2)cc1,x,x,1%,x,x,x
COC(=O)c1ccc(NC(=O)Cc2ccc(C)cc2)cc1,-4%,0%,1%,4%,-11%,5%
CCCCNc1ncnc2c1cnn2-c1ccccc1,-6%,5.4µM*,u,u,3.5µM*,u
CC(=O)c1cccc(NC(=O)Nc2cccs2)c1,-3%,19µM*,-20%,10%,15%,15%
CC(C)Oc1ccc(-c2cc(C(=O)NCCN3CCOCC3)c3ccccc3n2)cc1,-6%,1.5µM*,6%,25%,29%,u
Cc1ccsc1/C=N/NC(=O)c1ccc2nc[nH]c2c1,-5%,u,9%,u,21%,23%
O=C(NCCc1c[nH]c2ccccc12)c1ccc(F)cc1F,x,12µM*,u,u,x,u
COc1ccc(-c2c(C)c3ccc(O)c(CN4CCC(C)CC4)c3oc2=O)cc1OC,x,2%,x,x,x,x
COc1ccc(N(C(=O)COc2ccc(Br)cc2)S(=O)(=O)c2ccc(C)cc2)cc1,x,-4%,x,x,1%,x
COc1cccc(/C=N/NC(=O)c2ccc([N+](=O)[O-])cc2Cl)c1O,3%,19µM*,7%,-28%,-72%,-32%
S=c1nc2ccccc2c2nc(-c3ccccc3)[nH]n12,2%,27µM*,9%,17%,-10%,u
COc1ccc(C(=O)c2c[nH]c(C(=O)NCCCn3ccnc3)c2)cc1,1%,-2%,5%,5%,-5%,1%
COc1ccc(CCNc2ncnc3onc(C)c23)c(OC)c1,x,0%,x,x,x,x
Cc1ccc(-c2nc(-c3ccccc3)no2)c(Cl)c1,u,0.085µM*,0.26µM*,4µM*,-30%,2.8µM*
Cc1ccc(N=Nc2ccc(O)c(/C=N\NC(=O)c3ccc(N)cc3)c2)cc1C,-3%,u,u,2.8µM*,15%,1.4µM*
COc1ccc(C(=O)NCc2ccncc2)cc1OC,-1%,0%,1%,-3%,-11%,-1%
CCOC(=O)C1CCN(C(=O)c2ccc3c(c2)N=C(CC)c2cc(C)ccc2S3)CC1,x,-11%,x,x,-8%,x
CCNc1ccc(-c2nc(-c3ccco3)no2)cc1[N+](=O)[O-],x,15µM*,x,x,x,x
CCOc1cc(/C=C(\C#N)C(=O)Nc2ccccn2)ccc1O,x,17µM*,9%,1%,x,-7%
N#Cc1cccc(NC(=O)CCNS(=O)(=O)c2ccc3c(c2)CCN3C(=O)C2CC2)c1,x,0%,x,x,x,x
O=C(CCC1CCCC1)Nc1ccc(OCC(=O)N2CCOCC2)cc1,-1%,4.8µM*,8%,10%,-1%,10%
CCOC(=O)c1cc2c(s1)-c1ccccc1CC2,-1%,11µM*,15%,17%,20%,18%
COCc1ccc(C(=O)N(C)CC2CCCN(CCc3ccc(OC)cc3)C2)o1 (configuration not stated),x,17µM*,u,u,x,u
CC(C)Oc1ccc(C(=O)Nc2ccc(Cl)c(S(=O)(=O)Nc3ccc(Cl)cc3)c2)cc1,-2%,15µM*,-10%,1%,-70%,-2%
N=C(N)S/C=C\C(=O)O,3%,x,x,x,-3%,x

# Source: PubChem BioAssay
